Results reported in PubChem BioAssay (Tox21).
Where “and” joins values, the source holds several entries; their conditions need not be identical. Equal values may be shown once. Records with an inconclusive call do not appear. Some structures have more than one record in an assay (separate samples or runs), and their calls can disagree. Calls of active or inactive are those of the source. Unless noted, the call rests on the fitted dose curve; in most records, active means well fitted curve in the direction sought with a large enough effect in the repeat runs; inconclusive means weak or mixed curves; inactive means no such curve, though single readings can be large; an effect the other way counts as inactive or inconclusive.

Experiments:
[1] = Human pregnane X receptor (PXR) small molecule agonists, qHTS cell viability counter screen (AID 1346977); further: nearly all actives have a fitted effect of over 50% in size; further: potency means the concentration at half of the fitted maximal effect
Procedure, shortened: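 After a 5hr pre-incubation, PXR-Luc HepG2 cells received compounds plus positive control in DMSO and were kept 24hr at 37C. Cell viability was quantified by fluorescence from CellTiter-Fluor added for the final hour.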

[2] = Caspase-3/7 induction in CHO-K1 cells by small molecules, qHTS cell viability counter screen (AID 1346979); further: nearly all actives have a fitted effect of over 35% in size; further: potency means the concentration at half of the fitted maximal effect
Procedure, shortened: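 Multiplexed with Caspase-Glo 3/7 in CHO-K1 cells, this counter screen added CellTiter-Fluor after 16hr of compound exposure and recorded fluorescence 1hr later.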

[3] = Caspase-3/7 induction in HepG2 cells by small molecules, qHTS cell viability counter screen (AID 1346981); further: nearly all actives have a fitted effect of over 30% in size; further: potency means the concentration at half of the fitted maximal effect
Procedure, shortened: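 In this quantitative HTS counter screen, compounds delivered in DMSO were left on unmodified HepG2 cells for 16 hr at 37 C. Viability was then determined fluorometrically with CellTiter-Fluor, in parallel with caspase-3/7 induction in the same wells.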

[4] = target: Nuclear receptor subfamily 1 group I member 2 (Homo sapiens) (UniProt O75469); test: Human pregnane X receptor (PXR) small molecule agonists, qHTS assay (AID 1346982); further: nearly all actives have a fitted effect of over 35% in size; further: potency means the concentration at half of the fitted maximal effect; on activation: on the % scale 0 is the no-effect control and ±100 the full control effect
Procedure, shortened: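 Reporter HepG2 cells expressing PXR-Luc are cultured in charcoal-stripped FBS (5%), treated with compounds for 24 hr at 37 C, and assayed by ONE-Glo luminescence after 30 min at room temperature.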

[5] = target: Acetylcholinesterase (Homo sapiens) (UniProt P22303); test: Acetylcholinesterase (AChE) small molecule antagonists: colormetric cell-based qHTS assay (AID 1347395; calls by dose curve; further: nearly all actives have a fitted effect of over 30% in size; further: potency means the concentration at half of the fitted maximal effect)
Procedure, shortened: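 In this cell-based qHTS, attached SH-SY5Y cells were treated with test chemicals for 30 min, after which acetylthiocholine hydrolysis was followed by DTNB colour development over 90 min at 37 C.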

[6] = target: Acetylcholinesterase (Homo sapiens) (UniProt P22303); test: Acetylcholinesterase (AChE) small molecule antagonists: enzyme-based qHTS assay (AID 1347397; calls by dose curve; further: nearly all actives have a fitted effect of over 55% in size; further: potency means the concentration at half of the fitted maximal effect); details: Potency: AChE enzyme activity inhibition
Procedure, shortened: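 Tox21 library chemicals are tested in qHTS format against recombinant human AChE. The enzyme, dispensed at 50 mU/mL, sits with compound for 30 min at room temperature. A DTNB–acetylthiocholine cocktail follows, and colour is read after 10 min.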

[7] = target: Acetylcholinesterase (Homo sapiens) (UniProt P22303); test: Acetylcholinesterase (AChE) small molecule antagonists: fluorescence cell-based qHTS assay (AID 1347398; calls by dose curve; further: nearly all actives have a fitted effect of over 50% in size; further: potency means the concentration at half of the fitted maximal effect); details: Potency: AChE activity
Procedure, shortened: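 Cellular AChE inhibition: SH-SY5Y cells treated with test chemical for 30 min at 37 C, then acetylthiocholine hydrolysis followed over 40 min at room temperature via thiocholine-reactive Thiolite Green fluorescence (490/520 nm).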

[8] = target: Acetylcholinesterase (Homo sapiens) (UniProt P22303); test: Acetylcholinesterase (AChE) small molecule antagonists: enzyme-based qHTS assay with human liver microsomes (AID 1347399; calls by dose curve; further: on the % scale 0 is the no-effect control and ±100 the full control effect; nearly all actives have a fitted effect of over 60% in size); details: Potency: qHTS inhibition
Procedure, shortened: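 Recombinant human AChE (50 mU/mL in the enzyme mix) and human liver microsomes (0.25 mg/mL final) were preincubated with compound and NADPH (0.25 mg/mL final) for 30 min at 37 C. Acetylthiocholine/DTNB was then added; thiocholine was read colorimetrically after 10 min at room temperature.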

[9] = target: Cytochrome P450 2D6 (Homo sapiens) (UniProt P10635); test: Cytochrome P450 Family 2 Subfamily D Member 6 (CYP2D6) small molecule antagonists: luciferase reporter qHTS assay (AID 1671196); further: nearly all actives have a fitted effect of over 50% in size; further: potency means the concentration at half of the fitted maximal effect
Procedure, shortened: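 Test chemicals meet CYP2D6 plus proluciferin substrate (10 min, RT); NADPH regenerating solution then drives turnover for 1 h. Detection reagent halts the reaction; luminescence measured after 20 min.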

[10] = target: Cytochrome P450 2C19 (Homo sapiens) (UniProt P33261); test: Cytochrome P450 Family 2 Subfamily C Member 19 (CYP2C19) small molecule antagonists: luciferase reporter qHTS assay (AID 1671197); further: nearly all actives have a fitted effect of over 65% in size; further: potency means the concentration at half of the fitted maximal effect
Procedure, shortened: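 P450-Glo CYP2C19 screening system; proluciferin substrate; DMSO compound stocks; 10 min RT preincubation; NADPH regeneration, 1 h at 37C; luciferin detection reagent, 20 min RT; luminescence as RLU.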

[11] = target: Cytochrome P450 1A2 (Homo sapiens) (UniProt P05177); test: Cytochrome P450 Family 1 Subfamily A Member 2 (CYP1A2) small molecule antagonists: luciferase reporter qHTS assay (AID 1671199); further: nearly all actives have a fitted effect of over 50% in size; further: potency means the concentration at half of the fitted maximal effect
Procedure, shortened: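 Steps: enzyme-substrate mix dispensed; test compounds and furafylline control pinned in; 10 min room temperature; NADPH regeneration solution added, 1 h; reaction stopped with luciferin detection reagent; luminescence read after 20 min.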

[12] = target: Voltage-gated inwardly rectifying potassium channel KCNH2 (Homo sapiens) (UniProt Q12809); test: Human Ether-a-go-go-Related Gene (hERG) channel small molecule antagonists: fluorescence cell-based qHTS assay (AID 1671200); further: nearly all actives have a fitted effect of over 50% in size; further: potency means the concentration at half of the fitted maximal effect
Procedure, shortened: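 Cell line hERG-U2OS; dye FluxOR II, 1 h RT dark; Tl+ stimulus; ex 480/em 540 nm, read each second for 2 min.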

[13] = Caspase-3/7 induction in HepG2 cells by small molecules, qHTS assay (AID 1346978); further: nearly all actives have a fitted effect of over 15% in size; further: potency means the concentration at half of the fitted maximal effect
Procedure, shortened: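 Wild-type HepG2 cells (2,000/well) were settled 5 h at 37 C, 5% CO2, then exposed to compounds in DMSO for 17 h. Caspase-3/7 activity was read by luminescence 30 min after adding Caspase-Glo 3/7 reagent at room temperature.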

[14] = Caspase-3/7 induction in CHO-K1 cells by small molecules, qHTS assay (AID 1346980); further: on the % scale 0 is the no-effect control and ±100 the full control effect; nearly all actives have a fitted effect of over 15% in size
Procedure, shortened: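 Wild-type cells were seeded at 1,500 per well and settled 5 hr at 37 C, 5% CO2, then exposed to DMSO-dissolved compounds for 17 hr. Caspase-Glo 3/7 reagent was added, and luminescence was read after 30min at room temperature.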

[15] = target: Nuclear receptor subfamily 1 group I member 2 (Rattus norvegicus) (UniProt Q9R1A7); test: Rat pregnane X receptor (rPXR) activation by small molecules, qHTS assay (AID 1346983); details: rPXR luciferase reporter cells, One-Glo luminescence, 24 h; max activation: stronger effect = higher value; further: nearly all actives have a fitted effect of over 20% in size; further: potency means the concentration at half of the fitted maximal effect; on max activation: on the % scale 0 is the no-effect control and ±100 the full control effect
Procedure, shortened: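 Cell-based rPXR luciferase reporter assay, 2,000 cells per well, rested 5hr at 37 C before compound addition in DMSO, then 24 hr at 37 C. One-Glo reagent was added and luminescence read after 30 min at room temperature.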

[16] = target: Nuclear receptor subfamily 1 group I member 2 (Homo sapiens) (UniProt O75469); test: CYP3A4 induction through human pregnane X receptor (PXR) by small molecules, qHTS assay (AID 1346984); further: on the % scale 0 is the no-effect control and ±100 the full control effect; nearly all actives have a fitted effect of over 40% in size
Procedure, shortened: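 Induction measured in HepG2-based DPX-2 cells co-expressing human PXR and a CYP3A4 promoter-driven luciferase. After a 24-hour compound exposure, cells received CYP3A4 luciferin substrate at 3uM final for 3 hours, and light output was then recorded.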

[17] = target: Nuclear receptor subfamily 1 group I member 2 (Homo sapiens) (UniProt O75469); test: Human pregnane X receptor (PXR) activation by small molecules, qHTS assay (AID 1346985); further: potency means the concentration at half of the fitted maximal effect; nearly all actives have a fitted effect of over 40% in size
Procedure, shortened: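 DPX-2 cells (HepG2 co-transfected with a PXR response element and a CYP3A4-promoter luciferase construct) were seeded at 2,000 per well, rested 5 hr at 37C, then exposed to DMSO-dissolved compounds for 24 hr. Activation was read as luciferase luminescence.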

[18] = target: Cytochrome P450 2C9 (Homo sapiens) (UniProt P11712); test: Cytochrome P450 Family 2 Subfamily C Member 9 (CYP2C9) small molecule antagonists: luciferase reporter qHTS assay (AID 1671198); further: nearly all actives have a fitted effect of over 50% in size; further: potency means the concentration at half of the fitted maximal effect
Procedure, shortened: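 CYP2C9 activity was measured with a P450-Glo proluciferin substrate. Enzyme–substrate mix was held with compound for 10 min at room temperature, then NADPH regeneration solution was added for 1 h at 37C. Luciferin product was read as luminescence.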

[19] = target: Cytochrome P450 3A4 (Homo sapiens) (UniProt P08684); test: Cytochrome P450 Family 3 Subfamily A Member 4 (CYP3A4) small molecule antagonists: luciferase reporter qHTS assay (AID 1671201); further: nearly all actives have a fitted effect of over 50% in size; further: potency means the concentration at half of the fitted maximal effect
Procedure, shortened: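 Room-temperature assay throughout: 10 min compound–enzyme/substrate preincubation, 1 h reaction after NADPH regeneration solution, 20 min detection. Luciferin formed from proluciferin substrate is quantified by luminescence.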

Chain of Voltage-gated inwardly rectifying potassium channel KCNH2 (Homo sapiens) (Q12809 whole entry, looked up): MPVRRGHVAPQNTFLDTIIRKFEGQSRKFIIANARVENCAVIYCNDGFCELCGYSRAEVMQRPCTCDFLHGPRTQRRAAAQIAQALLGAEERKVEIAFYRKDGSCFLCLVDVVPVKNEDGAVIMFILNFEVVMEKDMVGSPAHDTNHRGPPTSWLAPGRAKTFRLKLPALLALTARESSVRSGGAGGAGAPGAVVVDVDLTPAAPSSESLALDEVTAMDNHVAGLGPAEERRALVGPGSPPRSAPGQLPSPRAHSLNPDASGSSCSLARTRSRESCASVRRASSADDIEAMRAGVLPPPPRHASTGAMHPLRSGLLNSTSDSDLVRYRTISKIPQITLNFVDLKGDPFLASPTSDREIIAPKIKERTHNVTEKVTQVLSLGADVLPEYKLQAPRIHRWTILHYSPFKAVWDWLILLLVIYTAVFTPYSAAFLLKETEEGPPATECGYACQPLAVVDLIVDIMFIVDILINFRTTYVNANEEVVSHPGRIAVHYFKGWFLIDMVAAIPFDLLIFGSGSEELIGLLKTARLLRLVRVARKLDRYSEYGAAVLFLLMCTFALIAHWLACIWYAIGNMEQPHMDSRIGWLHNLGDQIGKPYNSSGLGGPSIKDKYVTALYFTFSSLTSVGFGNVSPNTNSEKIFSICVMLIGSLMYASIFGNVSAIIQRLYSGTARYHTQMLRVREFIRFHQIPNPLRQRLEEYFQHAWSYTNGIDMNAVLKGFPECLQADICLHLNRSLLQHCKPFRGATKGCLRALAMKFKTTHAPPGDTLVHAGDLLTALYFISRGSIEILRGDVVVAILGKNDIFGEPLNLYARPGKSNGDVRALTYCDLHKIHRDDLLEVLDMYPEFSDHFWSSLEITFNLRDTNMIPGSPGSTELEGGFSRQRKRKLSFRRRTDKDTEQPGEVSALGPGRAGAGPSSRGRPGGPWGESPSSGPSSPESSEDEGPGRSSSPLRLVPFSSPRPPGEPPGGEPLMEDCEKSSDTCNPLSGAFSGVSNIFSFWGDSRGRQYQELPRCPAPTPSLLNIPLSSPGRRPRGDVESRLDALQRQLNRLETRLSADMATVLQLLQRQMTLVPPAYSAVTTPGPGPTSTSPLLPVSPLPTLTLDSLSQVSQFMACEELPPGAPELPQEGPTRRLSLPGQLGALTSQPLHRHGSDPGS
Chain of Nuclear receptor subfamily 1 group I member 2 (Homo sapiens) (O75469 whole entry, looked up): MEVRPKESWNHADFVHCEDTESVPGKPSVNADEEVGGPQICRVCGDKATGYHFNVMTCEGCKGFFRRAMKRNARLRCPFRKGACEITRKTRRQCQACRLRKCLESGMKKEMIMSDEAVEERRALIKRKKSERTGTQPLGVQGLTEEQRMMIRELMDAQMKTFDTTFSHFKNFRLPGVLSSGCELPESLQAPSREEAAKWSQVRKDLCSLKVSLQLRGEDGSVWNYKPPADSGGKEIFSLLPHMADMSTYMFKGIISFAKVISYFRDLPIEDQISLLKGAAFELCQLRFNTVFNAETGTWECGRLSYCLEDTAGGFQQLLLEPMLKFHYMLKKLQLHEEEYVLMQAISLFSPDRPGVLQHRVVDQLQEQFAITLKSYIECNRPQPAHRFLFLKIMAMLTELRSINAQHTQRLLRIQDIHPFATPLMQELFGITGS
Chain of Cytochrome P450 1A2 (Homo sapiens) (P05177 whole entry, looked up): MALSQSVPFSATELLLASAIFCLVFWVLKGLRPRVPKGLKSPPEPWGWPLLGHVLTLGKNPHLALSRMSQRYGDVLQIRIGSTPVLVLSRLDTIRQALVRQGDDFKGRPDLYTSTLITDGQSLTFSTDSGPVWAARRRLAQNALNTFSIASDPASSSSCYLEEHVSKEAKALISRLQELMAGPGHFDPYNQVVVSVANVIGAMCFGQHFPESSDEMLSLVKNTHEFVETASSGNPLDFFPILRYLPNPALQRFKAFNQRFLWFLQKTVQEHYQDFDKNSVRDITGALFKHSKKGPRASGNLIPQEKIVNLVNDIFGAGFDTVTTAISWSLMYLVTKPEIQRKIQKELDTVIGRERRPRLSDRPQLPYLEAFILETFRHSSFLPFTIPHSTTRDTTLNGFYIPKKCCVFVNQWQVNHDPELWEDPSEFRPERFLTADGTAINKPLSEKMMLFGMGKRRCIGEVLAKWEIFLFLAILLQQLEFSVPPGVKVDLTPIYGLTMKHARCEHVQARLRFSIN
Chain of Cytochrome P450 2C9 (Homo sapiens) (P11712 whole entry, looked up): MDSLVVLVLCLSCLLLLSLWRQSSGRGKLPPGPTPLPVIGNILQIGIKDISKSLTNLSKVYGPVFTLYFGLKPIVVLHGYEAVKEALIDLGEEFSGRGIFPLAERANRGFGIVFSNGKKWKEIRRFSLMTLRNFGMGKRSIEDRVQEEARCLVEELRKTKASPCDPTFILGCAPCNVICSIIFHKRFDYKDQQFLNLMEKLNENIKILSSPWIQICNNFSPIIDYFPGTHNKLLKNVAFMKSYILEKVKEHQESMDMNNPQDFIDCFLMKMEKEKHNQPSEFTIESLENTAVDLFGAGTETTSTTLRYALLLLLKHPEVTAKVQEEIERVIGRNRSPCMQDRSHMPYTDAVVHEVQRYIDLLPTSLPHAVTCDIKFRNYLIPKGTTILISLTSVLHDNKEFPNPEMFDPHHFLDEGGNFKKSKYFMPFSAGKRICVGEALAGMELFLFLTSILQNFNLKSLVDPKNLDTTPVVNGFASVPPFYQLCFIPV
Chain of Cytochrome P450 2D6 (Homo sapiens) (P10635 whole entry, looked up): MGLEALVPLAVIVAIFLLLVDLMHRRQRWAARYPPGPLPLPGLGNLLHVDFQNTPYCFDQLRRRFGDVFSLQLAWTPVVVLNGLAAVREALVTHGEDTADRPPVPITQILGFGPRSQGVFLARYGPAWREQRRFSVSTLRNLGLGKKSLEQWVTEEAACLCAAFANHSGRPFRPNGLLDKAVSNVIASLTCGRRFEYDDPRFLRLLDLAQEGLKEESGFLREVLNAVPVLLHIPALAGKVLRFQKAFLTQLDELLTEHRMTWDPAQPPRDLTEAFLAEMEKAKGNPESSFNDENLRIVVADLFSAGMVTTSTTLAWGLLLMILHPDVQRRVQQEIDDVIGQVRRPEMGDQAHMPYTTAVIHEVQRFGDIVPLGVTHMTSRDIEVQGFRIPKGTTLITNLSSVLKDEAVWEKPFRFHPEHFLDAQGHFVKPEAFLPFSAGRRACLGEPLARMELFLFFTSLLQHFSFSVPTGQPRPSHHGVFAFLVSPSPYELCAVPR
Chain of Acetylcholinesterase (Homo sapiens) (P22303 whole entry, looked up): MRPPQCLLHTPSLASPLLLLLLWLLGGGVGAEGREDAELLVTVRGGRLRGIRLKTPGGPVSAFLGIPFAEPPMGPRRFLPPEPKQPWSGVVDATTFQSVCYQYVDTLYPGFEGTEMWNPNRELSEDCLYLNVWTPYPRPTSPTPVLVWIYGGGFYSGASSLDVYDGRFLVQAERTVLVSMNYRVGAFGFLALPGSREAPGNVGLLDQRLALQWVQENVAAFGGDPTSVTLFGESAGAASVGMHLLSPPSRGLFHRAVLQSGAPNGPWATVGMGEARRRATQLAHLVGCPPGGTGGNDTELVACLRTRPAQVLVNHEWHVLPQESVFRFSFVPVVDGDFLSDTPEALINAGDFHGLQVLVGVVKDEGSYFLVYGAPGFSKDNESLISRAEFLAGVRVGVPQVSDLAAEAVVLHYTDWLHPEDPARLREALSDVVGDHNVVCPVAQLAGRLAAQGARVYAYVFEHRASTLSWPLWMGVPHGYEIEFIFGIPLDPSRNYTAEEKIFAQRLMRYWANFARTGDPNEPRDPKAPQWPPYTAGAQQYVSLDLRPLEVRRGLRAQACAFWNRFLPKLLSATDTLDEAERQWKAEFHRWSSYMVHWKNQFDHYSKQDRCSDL
Chain of Cytochrome P450 2C19 (Homo sapiens) (P33261 whole entry, looked up): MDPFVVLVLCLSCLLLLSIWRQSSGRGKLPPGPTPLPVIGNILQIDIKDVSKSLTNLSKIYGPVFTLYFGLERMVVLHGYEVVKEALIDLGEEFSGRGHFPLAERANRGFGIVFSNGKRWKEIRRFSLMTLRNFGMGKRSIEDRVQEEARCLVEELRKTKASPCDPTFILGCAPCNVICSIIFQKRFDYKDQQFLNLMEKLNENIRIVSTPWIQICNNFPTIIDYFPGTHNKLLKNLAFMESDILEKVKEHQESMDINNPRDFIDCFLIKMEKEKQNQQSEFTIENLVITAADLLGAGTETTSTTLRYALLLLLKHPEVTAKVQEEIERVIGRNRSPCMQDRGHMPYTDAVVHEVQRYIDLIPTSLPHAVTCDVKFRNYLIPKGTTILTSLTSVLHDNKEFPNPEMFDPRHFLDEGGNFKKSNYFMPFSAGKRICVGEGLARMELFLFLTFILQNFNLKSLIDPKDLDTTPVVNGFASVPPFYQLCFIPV
Chain of Cytochrome P450 3A4 (Homo sapiens) (P08684 whole entry, looked up): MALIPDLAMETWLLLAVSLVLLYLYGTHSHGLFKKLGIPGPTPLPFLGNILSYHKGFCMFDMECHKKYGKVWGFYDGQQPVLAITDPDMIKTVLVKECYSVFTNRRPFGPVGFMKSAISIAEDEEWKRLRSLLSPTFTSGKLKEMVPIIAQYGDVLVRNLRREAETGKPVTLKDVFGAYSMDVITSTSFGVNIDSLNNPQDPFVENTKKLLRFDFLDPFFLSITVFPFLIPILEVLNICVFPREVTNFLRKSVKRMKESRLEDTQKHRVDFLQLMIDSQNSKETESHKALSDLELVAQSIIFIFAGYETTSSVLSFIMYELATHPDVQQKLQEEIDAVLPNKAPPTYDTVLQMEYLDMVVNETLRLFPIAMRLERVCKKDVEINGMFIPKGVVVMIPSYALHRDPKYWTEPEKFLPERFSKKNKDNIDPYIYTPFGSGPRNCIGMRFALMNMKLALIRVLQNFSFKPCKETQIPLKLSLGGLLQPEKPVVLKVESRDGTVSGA

CCN1CCC2(CC1)COc1cc3c(cc12)N(C(=O)c1ccc(-c2ccc(-c4nnc(C)o4)cc2C)cc1)CC3
active: Potency [1] 15.9 µM | Potency [2] 25.2 µM | Potency [3] 50.2 µM | Potency [4] 3.99 µM | Potency [5] 29.3 µM | Potency [6] 32.8 µM | Potency [7] 10.4 µM | Potency [9] 32.8 µM | Potency [10] 23.2 µM
inactive: Potency [8] | Potency [11] | Potency [12]

c1ccc2c(c1)cc1ccc3cccc4ccc2c1c34
inactive: Potency [1] | Potency [14] | Potency [5] | Potency [6] | Potency [7] | Potency [8] | Potency [9] | Potency [10] | Potency [12]
active: Potency [13] 6.99 µM | Potency [4] 5.55 µM | Potency [11] 0.363 µM

CC[C@]1(O)CC[C@H]2[C@@H]3CCC4=CCCC[C@@H]4[C@H]3CC[C@@]21C
inactive: Potency [1] | Potency [14] | Potency [3] | Potency [16] | Potency [5] | Potency [7] | Potency [8] | Potency [9] | Potency [12]
active: Potency [4] 23.7 µM | Potency [15] 14.1 µM | Potency [17] 8.91 µM | Potency [10] 12.3 µM

C1=CCC=C1
inactive: Potency [1] | Potency [2] | Potency [14] | Potency [3] | Potency [12]

CCC(C)c1cccc(C(C)CC)c1O (stereo not given)
active: Potency [18] 15.9 µM | Potency [11] 22.4 µM | Potency [19] 28.3 µM
inactive: Potency [1] | Potency [14] | Potency [3] | Potency [4] | Potency [5] | Potency [6] | Potency [7] | Potency [8] | Potency [9] | Potency [10] | Potency [12]

ClC1=C(Cl)[C@]2(Cl)[C@H]3[C@H]([C@@H]4C=C[C@H]3C4)[C@@]1(Cl)C2(Cl)Cl
inactive and 35.6 µM (active): Potency [10]
active: Potency [19] 252 nM and 399 nM
35.5 µM (active) and inactive: Potency [9]
inactive: Potency [1] | Potency [13] | Potency [3] | Potency [5] | Potency [6] | Potency [7] | Potency [8] | Potency [18] | Potency [11]
34.3 µM (active) and inactive: Potency [4]

Oc1cc(Cl)cc(Cl)c1
active: Potency [4] 69.3 µM | Potency [9] 71.7 µM | Potency [11] 32 µM
inactive: Potency [1] | Potency [13] | Potency [14] | Potency [3] | Potency [5] | Potency [6] | Potency [7] | Potency [8] | Potency [10] | Potency [12] | Potency [19]

CC(=O)[O-].CC(=O)[O-].CC(=O)[O-].[Cr+3]
inactive: Potency [1] | Potency [13] | Potency [14] | Potency [3] | Potency [12]

CCN(CC)CCN1C(=O)CN=C(c2ccccc2F)c2cc(Cl)ccc21
active: Potency [4] 13.3 µM | Potency [17] 14.1 µM | Potency [12] 3.79 µM
inactive: Potency [13] | Potency [2] | Potency [14] | Potency [3] | max activation [15] 8.1% | Potency [16] | Potency [5] | Potency [7] | Potency [8] | Potency [10] | Potency [11]

CCc1cccc(C)c1N(C(=O)CCl)[C@@H](C)COC
inactive: Potency [1] | Potency [13] | Potency [14] | Potency [3] | Potency [5] | Potency [6] | Potency [7] | Potency [8] | Potency [9] | Potency [12]
active: Potency [4] 7.7 µM | Potency [10] 5.64 µM | Potency [18] 17.8 µM
